Assay outcomes: PubChem, National Center for Advancing Translational Sciences (NCATS)
ClpP mod – qHTS Assay for Activators of ClpP | ATP-dependent Clp protease proteolytic subunit (Bacillus subtilis (strain 168)), P80244 | hit rate 1.9% among 340,000 | AID 651965, 2013 | Potency, µM (series often up to 57.5 µM), for the others: at the highest dose activity change, negative = active | purified B. subtilis ClpP, FRET peptide cleavage, 20 min; active = well fitted falling curve with a large enough effect; inconclusive = small, poorly fitted or top-dose-only effect; inactive = no such curve, though single readings can be large or run the other way; also: the source files actives as falling curves though it sought activators and does not explain the sign; nearly all actives have a fitted effect of over 65% in size
Target sequence (P80244 whole entry, looked up): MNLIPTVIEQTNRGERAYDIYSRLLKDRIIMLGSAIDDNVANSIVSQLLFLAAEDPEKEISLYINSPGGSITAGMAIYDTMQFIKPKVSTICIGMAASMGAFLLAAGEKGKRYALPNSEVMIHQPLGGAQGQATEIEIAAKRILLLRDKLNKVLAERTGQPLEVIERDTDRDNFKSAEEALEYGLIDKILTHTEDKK
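Purified B. subtilis ClpP, 10 microg/mL final in Tris/HCl pH8 with KCl, BSA, glycerol and Tween-20, cleaved an Abz/nitrotyrosine-quenched decapeptide. Fluorescence (ex 320, em 430) was read at 0 and 20 min at room temperature. Delta was normalized to 5.8 microM ADEP and DMSO/no-enzyme controls.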
Gal4-VP16 FLuc – VP16 counterscreen qHTS for inhibitors of ROR gamma transcriptional activity; Drosophila S2 Gal4-VP16 UAS-luciferase, luminescence, 20 h; Potency, µM (series often up to 53.6 µM), for inactives: at the highest dose activity, negative = inhibition, most hits filed as inhibitors; hit rate 3.5% among 310,000;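 also: Gal4-VP16 expression switched on by copper sulfate through the metallothionein promoter; % is scaled to controls: 0 for no effect and ±100 for the full control effect; nearly all actives have a fitted effect of over 50% in size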
Epigenetic derep – Quantitative High-Throughput Screen for Regulators of Epigenetic Control; AID 1865, 2009; murine LDR cells, GFP reporter derepression, 30 h; hit rate 0.2% among 280,000; Potency, µM (doses to about 53.9 µM), for the others: at the top dose GFP activation, most hits filed as activators; also: % of control where 0% means no effect; nearly all actives have a fitted effect of over 60% in size
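Murine LDR cells bearing a silenced CMV-driven GFP reporter were exposed to compound for 30 h at 37 C. After PBS washes, GFP-positive cells (20-120 um objects) counted by laser-scanning microplate cytometry.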
Sfp PPTase inh – qHTS Assay for Inhibitors of Bacillus subtilis Sfp phosphopantetheinyl transferase (PPTase). 4'-phosphopantetheinyl transferase ffp (Bacillus subtilis), Q9F4F7. hit rate 3.5% among 310,000. Biochemical Sfp PPTase activity, qHTS. AID 1490, 2009. Potency, µM, without a hit: largest response in the series, negative = inhibition, usual class: inhibitors;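 also: the enzyme is Sfp with the accession as filed and its product quenches rhodamine fluorescence; 0% = enzyme reaction without inhibitor and -100% = no enzyme wells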
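Sfp 15 nM + cpd, 15 min RT; start w/ rhodamine-CoA 5 uM, BHQ-2-YbbR 12.5 uM (final); 50 mM Hepes pH 7.6, 10 mM MgCl2, 0.01% NP-40, 0.01% BSA; read 525/598 nm at 0 and 30 min.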
RORg inh – qHTS for inhibitors of ROR gamma transcriptional activity; hit rate 5.4% among 310,000; Drosophila S2 Gal4-RORgamma UAS-luciferase reporter, 20 h; Potency, µM (top dose mostly 53.6 µM), for inactives: at the top dose activity change, negative = inhibition, actives largely listed as inhibitors; Nuclear receptor ROR-gamma (Mus musculus), P51450; also: % is scaled to controls: 0 for no effect and ±100 for the full control effect; nearly all actives have a fitted effect of over 60% in size
Target sequence (P51450 whole entry, looked up, the tested form may be a part): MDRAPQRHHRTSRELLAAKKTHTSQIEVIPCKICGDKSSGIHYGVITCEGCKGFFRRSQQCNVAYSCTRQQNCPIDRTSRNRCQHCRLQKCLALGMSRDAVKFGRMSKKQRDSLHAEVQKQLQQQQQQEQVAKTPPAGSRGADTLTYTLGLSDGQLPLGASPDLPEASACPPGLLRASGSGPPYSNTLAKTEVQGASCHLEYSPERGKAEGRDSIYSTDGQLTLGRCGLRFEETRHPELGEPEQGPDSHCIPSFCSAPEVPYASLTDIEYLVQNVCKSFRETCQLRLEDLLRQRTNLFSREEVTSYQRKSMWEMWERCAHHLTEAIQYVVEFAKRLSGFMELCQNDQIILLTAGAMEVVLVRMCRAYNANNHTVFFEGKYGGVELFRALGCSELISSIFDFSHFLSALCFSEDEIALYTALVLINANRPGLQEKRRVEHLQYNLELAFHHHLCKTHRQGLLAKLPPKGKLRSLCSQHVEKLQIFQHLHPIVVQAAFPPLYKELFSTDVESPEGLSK
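ROR gamma transcriptional activity was tracked as Gal4-UAS luciferase output in stably transfected Drosophila Schneider cells, with compound added 1 hr before 700 uM copper sulfate induction and a 20 hr ambient-temperature incubation.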
PINK1 expr mod – A Quantitative High throughput Screen to Identify Chemical Modulators of PINK1 Expression; AID 624263, 2012; hit rate 0.2% among 410,000; PINK1 immunofluorescence, high-content cytometry, 24 h; Potency, µM (titrated, usually from 76.6 µM), for the others: at the highest dose activation (PINK1 increase), actives largely listed as activators; active = well fitted activation curve with a large enough effect; inconclusive = small, poorly fitted or top-dose-only effect; cell line not stated here; also: % of control where 0% means no effect; nearly all actives have a fitted effect of over 65% in size
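Cells are seeded, rested 12 hours, then given compound at five concentrations or DMSO for 24 hours. After fixation, blocking and antibody staining, PINK1 amount and mitochondrial localization are scored; CCCP serves as control.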
Active calls of the source: *; u = inconclusive; x = no result given; ! = not confirmed by another sample; [ ] = dose if it differs, or a comment. In the library only some 8.1% were active in any assay of this set; here they are far more common. Unless noted, calls follow the shape of the dose curve; as a rule, active = well fitted curve in the direction sought with a large enough effect; inconclusive = small, poorly fitted or top-dose-only effect, or another doubt; inactive = no such curve, though single readings can be large; an effect the other way counts as inactive or inconclusive. Potency is read from the fitted curve at half-maximal effect.

SMILES	ClpP mod	Gal4-VP16 FLuc	Epigenetic derep	Sfp PPTase inh	RORg inh	PINK1 expr mod
O=S(=O)(Nc1cccc(-c2ccc(N3CCOCC3)nn2)c1)c1ccccc1C(F)(F)F	-3%	x	-2%	x	x	1%
CC1=CC(=O)c2c(O)ccc(O)c2C1=O	x	-24%	0%	25µM*	-7%	x
CCCn1ccc2c(OCC(=O)Nc3cc(C)ccc3C)cccc2c1=O	u	x	3%	x	x	4%
COC(=O)c1ccc(Oc2ccc(C(C)(C)C)cc2)c([N+](=O)[O-])c1	1%	-6%	0%	-9%	u	5%
CC(C)(C)c1ccc(OCCNC(=S)NC(=O)c2cccnc2)cc1	-4%	u	0%	-1%	13µM*	0%
CC1(C)C=C(c2ccc(C=O)s2)CC(C)(C)N1C=O	22µM*	13%	0%	5%	9%	0%
CCOc1cc(C(=O)Nc2ccc(-c3nc4cc(Cl)ccc4o3)cc2)cc(OCC)c1OCC	u	x	-2%	x	x	4%
CCCC(=O)Nc1nnc(-c2cccc(OCC)c2)s1	28µM*	4%	2%	15%	-18%	6%
COc1ccc2nc3c(c([Si](C)(C)C(C)(C)C)c2c1)Cn1c-3cccc1=O	x	11µM*	9%	-23%	13µM*	x
COc1ccnc(CN(C)C(=O)C2CCC(=O)N(Cc3cccc(C(F)(F)F)c3)C2)c1 (stereo not drawn)	2%	12%	x	8%	-2%	0%
Cc1cccc(C)c1-n1ncc(C(=O)N2CCN(c3ccccn3)CC2)c1C1CCN(C(=O)OC(C)(C)C)CC1	4%	x	-1%	x	x	0%
COc1cc2c(cc1OC)CN(C(=O)CSc1nnc3scc(-c4ccccc4)n13)CC2	-7%	14%	-1%	71µM*	u	0%
c1ccc(-c2ccc(OCCN3CCCC3)cc2)cc1	x	-6%	x	-17%	1%	x
CC(C)CNC(=O)C(=O)NN=C1CCCCCC1	1%	-7%	0%	10%	-2%	1%
Cc1ccsc1C(=O)NNC(=S)NC1CCCCC1	30%	11µM*	x	7%	-39%	1%
O=c1c2c(nc3cc(-c4ccccc4)[nH]n13)CCS2	10µM*	-1%	0%	1%	-21%	-2%
CCN(CC(=O)NCCc1ccc(F)cc1)Cc1nc2ccccc2c(=O)[nH]1	-1%	u	-2%	-1%	7.9µM*	-2%
Cc1ccc2occ(/C=N/NC(N)=S)c(=O)c2c1	1%	4%	1%	-14%	-32%	3%
CC[C@@H](C)[C@@H](O)[C@H](C)C(=O)[C@H](C)/C=C(\C)C[C@H](C)[C@@H]1OC(=O)[C@H]1CC	x	1%	x	-11%	18%	x
NC(=O)c1c(NC(=O)c2cnccn2)sc2c1CCCC2	x	10%	-2%	40µM*	-38%	2%
Cc1ccc2oc(=O)c3cc(C(=O)NCCCOC(C)C)sc3c2c1	u	x	0%	x	x	1%
CCC1(C)Cc2c(sc3nc(NN)n(C)c(=O)c23)CO1 (stereo not drawn)	-1%	14µM*	u	-2%	-10%	3%
CC(C)n1nc(C(=O)Nc2nnc(SCc3c(Cl)cccc3Cl)s2)c2ccccc2c1=O	-14%	u	1%	11%	u	5.6µM*
CCOC(=O)C1(CCCc2ccccc2)CCN(Cc2nccn2CC)CC1	x	u	0%	12%	4µM*	17%
COc1ccc(-n2ncc(Cl)c(Cl)c2=O)cc1	x	u	0%	0%	2µM*	-1%
SMILES	ClpP mod	Gal4-VP16 FLuc	Epigenetic derep	Sfp PPTase inh	RORg inh	PINK1 expr mod
CC(=O)c1c(O)cc(=O)n(-c2ccccc2)c1-c1ccc(C)cc1	-2%	-4%	4%	-4%	6%	-2%
CN1CCN(C(=S)NC(=O)c2ccccc2Br)CC1	-2%	11µM*	x	-15%	7.1µM*	2%
CC(/C=C/c1ccco1)=N\NC(=O)CNc1ccc2ccccc2c1	-1%	-3%	-4%	-6%	-63%	6%
O=[N+]([O-])c1ccccc1C1Nc2cccc3cccc(c23)N1	1%	-1%[0.365 µM]	u	8.9µM*	1µM*	4%
CCn1c(=O)c(C(C)=O)c(O)c2ccccc21	-2%	-2%	0%	-8%	-28%	1%
CCn1c(SCC(=O)Nc2ccc(Cl)cc2)nc2nc3c(cc2c1=O)CCCC3	-2%	13µM*	-1%	u	14µM*	2%
CSc1cccc(NC(=O)CCc2ccccc2)c1	x	-6%	3%	13%	32%	-2%
COc1ccc(C)cc1NC(=O)N1CCN(c2cc(-c3noc(C)n3)ccc2C)CC1	-5%	x	2%	x	x	-5%
Cc1ccc(Cl)cc1NC(=O)CN1C=NS(=O)(=O)c2ccccc21	0%	x	0%	x	x	1%
COc1ccccc1Nc1nc(-c2cccc([N+](=O)[O-])c2)nc2ccccc12	-4%	-10%	0%	79µM*	1%	3%
CCCCn1c(=O)nc2n(-c3ccc(Br)cc3)c3ccccc3cc-2c1=O	-30%	x	9%	x	x	0%
CCN1C(=NCCOC)N[C@@H](CCc2ccccc2)[C@H](C(=O)OC)[C@H]1C	-3%	-9%	x	19%	-10%	1%
CSc1cccc(NC(=S)N2CCC(N(C)C3CCCCC3C)CC2)c1 (stereo not drawn)	x	-71%	0%	10%	13µM*	0%
O=C(Cc1ccccc1)Nc1ccc(CN2CCOCC2)cc1	1%	u	0%	-7%	-30%	x
COc1ccc(C(=C2C(=O)Nc3ccccc32)c2ccc(OC)cc2)cc1	x	5%	x	-9%	22%	x
O=C(Nc1ccc(F)c(Cl)c1)C1CCN(c2ncccn2)CC1	-9%	x	-2%	x	x	0%
Cc1ccnc(SC2CC(=O)N(c3ccc(F)cc3)C2=O)n1 (stereo not drawn)	2%	u	x	6%	u	-1%
COc1ccc(COC(=O)N/N=C2/C[C@@H](O)[C@@H](O)[C@@H]3[C@@H]4C(=O)N(C[C@@H]5CCCO5)C(=O)[C@H]4CC[C@@H]23)cc1	x	-2%[10 µM]	1%[10.1 µM]	-14%	-2%[10 µM]	x
Cc1ccc(CN2CCCn3nc(C(=O)NCC(C)c4ccccc4)cc3C2=O)cc1 (stereo not drawn)	-2%	x	-1%	x	x	-2%
COc1ccc(CNC(=O)Cn2nc(C)c3nn(-c4ccc(Cl)cc4)c(C)c3c2=O)cc1	-22%	x	-1%	x	x	-1%
COC(=S)N/C(=N\S(=O)(=O)c1ccc(Cl)cc1)c1ccccc1	-1%	-6%	x	22µM*	-28%	-2%
COC(=O)c1ccc2c(c1)NC(=O)C(N1CCOCC1)S2 (stereo not drawn)	-2%	15%	-1%	13%	-1%	-3%[38.3 µM]
